# Among all 220,000 compounds or so, about 2,000 (0.91%) were called active. Another 2% or so got no clear call; they are omitted. Not all results are given here. Measured potencies and affinities stand elsewhere. Unmarked numbers belong to inactive results. No stated cut-off is given here; in the data, inconclusive means inhibition above about 80% without an active follow-up result; inactive means below that; test concentration not stated here.
# Test: M. tuberculosis H37Rv growth inhibitors, H37Rv strain (AID 1626);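 further: bacteria incubated seven days before Alamar blue readout; 0% = bacteria only wells and 100% = bacteria with antibiotic wells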
# Settings: stronger effect = higher value, concentration not given here
row,SMILES,inhibition [%]
1,COCCN(CCOC)C(=O)C1CCCN(S(=O)(=O)c2ccc(NC(=O)OC)cc2)C1 (stereo not given),-2.59
2,COc1cccc(Oc2coc3cc(OC(=O)N4CCOCC4)ccc3c2=O)c1,-2.14
3,CN(C)CCCN(C(=O)c1ccc(S(=O)(=O)N(C)C)cc1)c1nc2cc3c(cc2s1)OCO3,-1.53
4,CCOC(=O)c1ccccc1NC(=O)Cn1cnc2c(nnn2-c2ccc(C)cc2)c1=O,1.13
5,O=[N+]([O-])c1ccc(N2CCN(S(=O)(=O)c3ccccc3)CC2)cc1NCc1ccco1,-1.65
6,O=S(=O)(NCc1ccccc1)c1ccc(S(=O)(=O)N(Cc2ccccn2)C2CCCC2)cc1,-1.41
7,O=C1CC(/C=C/c2ccncc2)=Nc2ccccc2N1,-0.28
8,O=C1CC(/C=C/c2ccccc2)=Nc2ccccc2N1,2.15
9,CCOc1cccc(-c2cc(-c3n[nH]c(=S)n3CC)c3ccccc3n2)c1,14.2
10,COc1ccc(CNC(=O)COC(=O)C2CCN(S(=O)(=O)c3ccccc3C(F)(F)F)CC2)cc1,1.6
11,CC1C(c2ccccc2)C(C#N)(C#N)C2(C#N)C(=O)NC1(N)C2C (stereo not given),-0.87
12,O=[N+]([O-])c1ccc(Cl)cc1Sc1nc2ccccc2o1,-9.56
13,O=[N+]([O-])c1ccc(CSc2nc3ccccc3o2)cc1,-1.9
14,O=[N+]([O-])c1ccc(Sc2cccc3cccnc23)cc1,30.8
15,O=[N+]([O-])c1cc(Cl)ccc1Sc1cccc2cccnc12,28.5
16,O=C(c1ccc(Cl)c(S(=O)(=O)N2CCCC2)c1)N1CCN(c2ccc(F)cc2)CC1,3.62
17,COc1ccc(NC(=O)CSc2nc(NS(=O)(=O)c3ccccc3)cc(=O)[nH]2)cc1,3.87
18,CC(Sc1ccccc1)C(=O)Nc1ccccc1C(=O)N1CCOCC1 (stereo not given),-11.3
19,CC(C)(C)c1cc(-c2ccccc2)no1,10.7
20,COc1ccc(C(=O)Nc2ccc(N3CCN(Cc4ccccc4)CC3)cc2)cc1,4.64

row,SMILES,inhibition [%]
1,COc1ccccc1C(=O)Nc1ccc(N2CCN(Cc3ccccc3)CC2)cc1,40.9
2,O=C(NNc1ccc(-c2csnn2)cc1)c1cc(Cl)cc(Cl)c1,27.1
3,CCCCC1=CC2=C(c3ccco3)C(=O)C(C)(OC(=O)c3ccc(OC)cc3)C(=O)C2=CN1CCCOC(C)C (stereo not given),-5.76
4,CC(=O)OC(C(=O)N1CCOCC1)c1c(F)cccc1F (stereo not given),-0.03
5,O=C(CNC(=O)c1ccc(-c2ccccc2)cc1)OCc1ccc(Br)cc1,6.21
6,Cc1ccc(C(=O)N/C(=C\c2ccccc2)C(=O)OCc2ccccc2)cc1,12.7
7,O=C(CCCNC(=O)/C(=C/c1ccc(Br)cc1)NC(=O)c1ccccc1)OCc1ccccc1,1.44
8,O=C(CCCNC(=O)/C(=C\c1ccc(F)cc1)NC(=O)c1ccccc1)OCc1ccccc1,1.82
9,COc1ccc(-c2cn3cc(C(F)(F)F)cc(Cl)c3n2)cc1,65.8
10,CCCc1cc(C(N)=O)c(NC(C)=O)s1,2.59
11,O=C(c1cc(-c2ccccc2)on1)N1CCc2ccccc2C1,-6.16
12,CCOc1ccc(C2c3c(oc4cc(C)c(C)cc4c3=O)C(=O)N2CCCN2CCOCC2)cc1 (stereo not given),-8.64
13,CCOC(=O)C1CCN(Cc2nnnn2CCc2ccccc2)CC1,-3.91
14,Nc1nc2nccc(-c3ccco3)n2n1,-5.94
15,CC(C)OC(=O)C(C)Nc1n[nH]c(=S)[nH]c1=O (stereo not given),-1.15
16,COc1ccc(OC)c(-n2c(-c3ccc(S(C)(=O)=O)cc3)cc(C=O)c2C)c1,-4.11
17,c1ccc(-c2oc3ncnc(NCCCN4CCOCC4)c3c2-c2ccccc2)cc1,-8.09
18,c1cncc(-c2nc(NCCCn3ccnc3)c3ccccc3n2)c1,1.38
19,Cc1nc(NCCCn2ccnc2)c2oc3ccccc3c2n1,7.2
20,CCc1nc(NCCCn2ccnc2)c2oc3ccccc3c2n1,-11.5

row,SMILES,inhibition [%]
1,Cc1nc(NCCCn2ccnc2)c2ccccc2n1,-2.03
2,c1ccc(-c2c(-c3ccccc3)n(Cc3ccco3)c3ncnc(NCCCn4ccnc4)c23)cc1,25.2
3,CCOC(=O)c1cnn(CCOC(=O)c2cccs2)c1NC(=O)c1cccs1,7.28
4,COC(=O)c1ccc(CSc2nnc(Nc3ccc(C)cc3)s2)o1,-4.05
5,Cc1c(Br)c([N+](=O)[O-])nn1CC(=O)c1ccccc1,0.16
6,Cc1ccccc1CNC(=O)CCc1ccccc1,-2.14
7,CCc1ccc(Oc2ncnc(N)c2[N+](=O)[O-])cc1,-1.27
8,NC(=O)c1cc2n(n1)C(C(F)(F)F)CC(c1ccco1)N2 (stereo not given),-17
9,Cc1ccc2nc3c(nc2c1)-c1ccccc1C3=O,-8.47
10,Cc1ccc2nc(-c3ccccc3)c(-c3ccccc3)nc2c1,1.48
11,O=C(CN1CCN(S(=O)(=O)c2ccccc2)CC1)Nc1ccc2c(c1)OCO2,-8.01
12,Nc1ncccc1OCc1cccc(C(F)(F)F)c1,16.6
13,COc1ccc2nc(C(F)(F)Cl)c(C#N)c(N)c2c1,-0.68
14,O/N=C/c1ccc2cccc(O)c2n1,3.62
15,COc1ccc(C(=O)N/N=C/c2ccc3cccc(O)c3n2)cc1,64.5
16,O=C(O)c1ccc(/C=C/c2ccc3cccc(O)c3n2)cc1,74.2
17,O=C(Cc1ccccc1)N/N=C/c1ccc2cccc(O)c2n1,22.8
18,COc1cc2c(cc1NC(=O)C(C)Sc1ccc(C)cc1)oc1ccccc12 (stereo not given),9.39
19,CCOC(=O)CON1C(=O)C(=O)N(OCC(=O)OCC)[C@H]2CCCC[C@H]21,2.73
20,COc1ccc(-c2[nH]ncc2CN2CCSCC2)c(OC)c1,-1.11

# Source: PubChem BioAssay AID1626 (SRMLSC, 2009)
